# Source: PubChem BioAssay (National Center for Advancing Translational Sciences (NCATS))
# Shown are actives, neighbours in structure and some others; about 15% of the full set was active somewhere.
# Sm TGR inh: inhibitors of Schistosoma mansoni thioredoxin glutathione reductase | Q962Y6 | purified TGR, DTNB reduction, TNB absorbance 405 nm | Potency, µM (top dose mostly 114 µM), inactives show top-dose activity change, negative = inhibition, usual class: inhibitors | 360,000 compounds, 3% hits | AID 485364; also: potency is read from the fitted curve at half-maximal effect; % is scaled to controls: 0 for no effect and ±100 for the full control effect; nearly all actives have a fitted effect of over 60% in size
#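 First, TGR (20 nM dispensed) and NADPH were mixed with compound. Second, a 15 min room-temperature incubation followed. Third, further NADPH and then DTNB were added to start the reaction. Finally, TNB absorbance was monitored kinetically.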
# HCMV inh: inhibitors of human cytomegalovirus; 410,000 compounds, 4.5% hits; AID 1259415; HFF cells, HCMV-luciferase reporter, 72 h; active compounds read low; activity change, negative = inhibition, % at 57.5 µM; in the data active = activity change below about -60%; inconclusive = no clear call, values can overlap the other calls; inactive = above about -39%; also: % is scaled to controls: 0 for no effect and ±100 for the full control effect
#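 Steps: HFFs plated, 16 h 37C; compounds added; HCMV-luciferase added to MOI 1 PFU/cell; 72 h 37C; OneGlo reagent, 5 min room temperature; luminescence read, normalized to controls.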
# Pf growth 96h: P. falciparum growth inhibition at 96 hour, primary screen for plastid delayed-death inhibitors | P. falciparum luciferase reporter growth, 96 h | Potency, µM (top dose mostly 28.7 µM), without a hit: top-dose activity change, negative = inhibition, hits mostly inhibitors | 320,000 compounds, 6.9% hits; also: potency is read from the fitted curve at half-maximal effect; % is scaled to controls: 0 for no effect and ±100 for the full control effect
#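 P. falciparum expressing integrated firefly luciferase, in erythrocytes at 2% hematocrit, 0.05% parasitemia, incubated with compounds 96 h at 37 C, 5% CO2. Growth inhibition read as loss of luminescence; two-generation exposure targets delayed-death apicoplast inhibitors.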
# Pf growth 48h: P. falciparum growth inhibition at 48 hours (one generation) | Potency, µM (highest dose often 28.7 µM), for the others: at the top dose activity change, negative = inhibition, actives largely listed as inhibitors | 310,000 compounds, 5.9% hits | P. falciparum luciferase growth in erythrocytes, 48 h; also: potency is read from the fitted curve at half-maximal effect; % is scaled to controls: 0 for no effect and ±100 for the full control effect
#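 Luminescence readout; reporter = integrated firefly luciferase in P. falciparum. RBC culture at 2% hematocrit, 0.1% parasitemia final, 37 C/5% CO2; decreased signal taken as growth inhibition.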
# HCV inhibitor: inhibitors of hepatitis C virus infection; Huh7.5.1 HCVcc-Cre infection, luciferase reporter, 44 h; Potency, µM (doses to about 41.8 µM), for the others: at the highest dose activity change, negative = inhibition, hits mostly inhibitors; 340,000 compounds, 3.4% hits; AID 651820; also: potency is read from the fitted curve at half-maximal effect; % is scaled to controls: 0 for no effect and ±100 for the full control effect
#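 Infectious HCVcc-Cre (~0.5 moi) was added to cells just after compound, with cells seeded 4 h earlier at 1,000 per well. Luciferase activity after 44 h culture reported infection; substrate was incubated 15 min at room temperature before reading.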
# SARS PLP yeast: SARS-CoV PLP inhibition in yeast; Potency, µM (doses to about 32.9 µM), inactives show top-dose activity, positive = growth rescue, actives largely listed as activators; S. cerevisiae expressing SARS-CoV PLpro, growth rescue; 330,000 compounds, 0.19% hits; calls by dose curve; also: potency is read from the fitted curve at half-maximal effect; 0% is about no effect; nearly all actives have a fitted effect of over 55% in size
# * = called active by the depositor; i = inactive; u = inconclusive; x = no result given; [ ] = dose if it differs, or a comment. Unless noted, calls follow the shape of the dose curve; as a rule, active = well fitted curve in the direction sought with a large enough effect; inconclusive = small, poorly fitted or top-dose-only effect, or another doubt; inactive = no such curve, though single readings can be large; an effect the other way counts as inactive or inconclusive.
SMILES,Sm TGR inh,HCMV inh,Pf growth 96h,Pf growth 48h,HCV inhibitor,SARS PLP yeast
CCN(CC)C(CNS(=O)(=O)c1ccc(Cl)cc1)c1ccccc1 (stereo unspecified),2%,38,u,1%,19%,1%
O=C(N[C@@H]1CCC(=O)N(CC[C@H](Oc2ccccc2)c2ccccc2)CC1)OCc1ccccc1,-11%,-37,10µM*,0.41µM*,-27%,-6%
COc1ccccc1NC(=O)C(C)N(C)CC(=O)Nc1cccc2ccccc12 (stereo unspecified),x,32,x,x,-16%,4%
COc1cc(C=O)cc(OC)c1OS(=O)(=O)c1ccc(NC(C)=O)cc1,3%,6,4.1µM*,28%,-23%,-2%
COc1cccc(/C=N/Nc2nc3ccccc3[nH]2)c1O,16%,-99*,2.3µM*,u,u,7%
O=C(NC(=S)Nc1ccc(CN2CCOCC2)cc1)c1ccco1,32µM*,52,93%,147%,6%,1%
Cc1ccc(C(=O)N(CCN(C)C)CC2CCCN(Cc3ccccc3F)C2)cc1C (stereo unspecified),-38%,u,30%,u,11µM*,2%
CCOc1cccc(C(=O)N(Cc2ccc(CC)cc2)C2CCS(=O)(=O)C2)c1 (stereo unspecified),4%,25,x,x,x,x
Cc1nc2sc(C(N)=O)c(N)c2c(-c2ccc(Br)cc2)c1C(=O)Nc1ccc(Cl)cc1,1%,-78*,x,x,x,x
COc1ccc(O[C@H]2C=C[C@@H](c3ccccc3)O[C@@H]2CO/N=C(\C)CCC(=O)OC[C@H]2O[C@H](c3ccccc3)C=C[C@@H]2Oc2ccc(OC)cc2)cc1,u,x,2.3µM*,2.6µM*,-5%[8.37 µM],-2%
CCOc1cccc2cc(-c3nc(-c4ccccc4C)no3)c(=O)oc12,-5%,u,x,x,x,x
CC(C)c1nc2oc3c(N4CCNCC4)ncnc3c2c2c1CCC2,x,6,x,x,u,x
CN1\C(=C/C=C/C=C/C=[N+](C)C)C(C)(C)c2ccccc21,1%,2,u,u,10%,-9%
O=C(CCSc1ccccn1)c1ccccc1,0%,19,0%,0%,7%,10%
Cc1ccc(-c2[nH]ncc2C(=O)c2ccccc2C)c(O)c1,2%,19,u,u,-8%,0%
COCCCn1c(=N)c(C(=O)NC2CCCCC2)cc2c(=O)n3cc(C)ccc3nc21,8%,u,x,x,x,x
COc1ccc(OCC(=O)Nc2ccc(S(=O)(=O)N(C)c3ccccc3)cc2)cc1,7%,-16,u,2%,-1%,u
COCCN(Cc1ccccc1)C(=O)c1cccc(S(=O)(=O)N2CCCc3ccccc32)c1,-2%,u,-22%,u,10µM*,4%
Cc1ccc(NC(=O)CNC(=O)c2ccco2)cc1,0%,62,-9%,97%,10%,2%
COc1ccc(CNC(=O)CN2C(=O)CCSc3ccc(S(=O)(=O)N4CCCC4)cc32)cc1,-29%,-29,-14%,-20%,-5%,-2%
CN(c1ccccc1)S(=O)(=O)c1cccc(NC(=O)CCNC(=O)c2ccccc2)c1,-17%,-4,u,9.3µM*,-20%,0%
COc1ccc2nc(NC(=O)c3nc(S(=O)(=O)Cc4ccccc4F)ncc3Cl)sc2c1,-12%,-88*,x,x,x,x
Cc1ccc2nc3sc(C(=O)N4CCOCC4)c(N)c3cc2c1,-1%,-69*,-28%,177%,28%,-2%
CN(CC1CCOCC1)C(=O)CC1C(=O)NCCN1C/C=C/c1ccccc1 (stereo unspecified),-11%,-20,4.7µM*,6%,6%,1%
COc1ccc(NC(=O)N(C)C[C@H]2OCc3cn(nn3)CCCC(=O)N([C@H](C)CO)C[C@@H]2C)cc1,x,-10,x,x,x,x
SMILES,Sm TGR inh,HCMV inh,Pf growth 96h,Pf growth 48h,HCV inhibitor,SARS PLP yeast
CCOC(=O)c1c(NC(=O)Cn2cnc([N+](=O)[O-])n2)sc2c1CCCC2,-13%,-36,-20%,-4%,u,-35%
C[C@]12CC[C@@H]3c4ccc(O)cc4CC[C@H]3[C@@H]1CC[C@@H]2O,7%,-24,u,-22%,-6%[8.37 µM],-17%
CC(C)CN1C(=O)C(=O)N(CC(=O)c2ccc3c(c2)CCCC3)C1=O,-10%,-10,33%,25%,-10%,-6%
Cc1ccc(N2C(=O)C3C(C2=O)N2C(c4cccs4)C4C(=O)N(c5ccc(C)cc5)C(=O)C4N2C3c2cccs2)cc1 (stereo unspecified),-3%,-4,1.9µM*,u,10%,16%
O=C(Cn1cnc2c(nnn2Cc2ccccc2)c1=O)NCC1CCCO1 (stereo unspecified),3%,u,1%,-5%,u,-2%
O=C(Nc1ccc(N2CCOCC2)cc1)c1c(F)cccc1Cl,1%,u,6%,7%,-21%,0%
